Assay outcomes from PubChem.
ADAM17 inh: inhibitors of human ADAM17; actives 0.83% (n = 370,000); recombinant ADAM17, EDANS/DABCYL FRET peptide cleavage; inhibition, % at 6.95 µM; P78536;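 active means inhibition above the mean of compounds lying between control limits plus 3 SD, set per campaign, cut at about 8.5% in these data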
Target sequence (P78536 215-824 limits assumed): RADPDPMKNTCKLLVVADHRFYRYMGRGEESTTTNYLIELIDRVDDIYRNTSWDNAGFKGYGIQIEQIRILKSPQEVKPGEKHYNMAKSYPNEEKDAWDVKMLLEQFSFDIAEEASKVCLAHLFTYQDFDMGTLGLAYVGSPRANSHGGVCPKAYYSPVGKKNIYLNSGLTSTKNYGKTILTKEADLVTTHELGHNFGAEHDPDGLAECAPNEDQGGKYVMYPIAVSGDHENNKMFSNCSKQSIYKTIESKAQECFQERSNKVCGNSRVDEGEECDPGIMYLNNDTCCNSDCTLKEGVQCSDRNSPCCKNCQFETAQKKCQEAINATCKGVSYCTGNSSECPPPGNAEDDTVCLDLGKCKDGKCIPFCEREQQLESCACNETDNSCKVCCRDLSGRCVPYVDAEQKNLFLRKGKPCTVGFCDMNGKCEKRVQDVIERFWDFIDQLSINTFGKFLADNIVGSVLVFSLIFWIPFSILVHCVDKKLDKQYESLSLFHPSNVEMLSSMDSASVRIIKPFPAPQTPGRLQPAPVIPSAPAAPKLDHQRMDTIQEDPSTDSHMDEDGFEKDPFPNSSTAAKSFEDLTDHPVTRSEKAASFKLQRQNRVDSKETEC
NR3A LBD binder: NR3A (human) ligand-binding domain modulation | actives 2.5% (n = 340,000) | NR3A LBD differential scanning fluorimetry, Tm shift; 0% = protein alone, 100% = glycine-bound protein | Tm shift relative to glycine control, % at 25 µM;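 active means melting temperature shift of at least 10% of the positive control shift, at one fixed dose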
proKLK7 act: proKLK7 (human) activation, primary screen. purified proKLK7, EDANS-DABCYL substrate fluorescence; 100% is mature enzyme control, 0% vehicle. activation, % at 7 µM. actives 0.9% (n = 370,000). AID 652039;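 active means activation above the mean of all tested compounds plus 3 SD, computed per campaign excluding outliers beyond control limits, cut at about 13% in these data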
ADAM10 inh: ADAM10 inhibition, QFRET primary screen. inhibition, % at 7 µM. O14672. actives 0.62% (n = 370,000). recombinant ADAM10, EDANS/DABCYL FRET peptide cleavage, 3 h;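 active means inhibition above a per-campaign cutoff equal to the mean of compounds falling between control-based bounds plus 3 SD, cut at about 20% in these data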
FAS-TE inh: blocks the thioesterase domain of human fatty acid synthase; P49327; recombinant FAS-TE, OMFH fluorogenic substrate, fluorescence endpoint; inhibition, % at 15 µM; actives 0.67% (n = 360,000);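 active means compounds whose normalised, plate-corrected inhibition of enzyme fluorescence in the single-dose primary screen is 50% or more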
ADAM10 confirm: confirmation of inhibitors of human ADAM10; shares compounds with ADAM10 inh; ADAM10 QFRET peptide cleavage, EDANS fluorescence; inhibition, % at 6.95 µM; actives 1% (n = 2,100); AID 743208;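 active means inhibition above about 20% chosen separately for each screening run, limit read from the data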
ADAM17 counter: ADAM17 inhibition, counter-screen for ADAM10 exosite hits; shares compounds with ADAM10 inh; ADAM17 QFRET peptide cleavage, EDANS fluorescence; inhibition, % at 6.95 µM; actives 0.5% (n = 2,100); AID 743214;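 active means mean triplicate inhibition above the solvent-only control wells' mean plus 3 SD, cut at about 12% in these data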
ADAM10 ctr: inhibits human ADAM10 in ADAM17 exosite counter-screen. inhibition, % at 6.95 µM. recombinant ADAM10, EDANS/DABCYL FRET peptide cleavage, 3 h. AID 743256. shares compounds with ADAM17 inh. actives 47% (n = 2,900);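 active means mean inhibition over the triplicate runs exceeds the activity threshold set in the earlier primary screen, cut at about 20% in these data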
ADAM17 confirm: confirmation of inhibitors of human ADAM17; inhibition, % at 6.95 µM; shares compounds with ADAM17 inh; actives 65% (n = 2,900); recombinant ADAM17, EDANS/DABCYL QFRET peptide cleavage;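 active means mean inhibition across replicates above the hit cutoff set in the primary screen, cut at about 8.5% in these data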
Of the large screens only hits and unclear results are named; the others gave an inactive call (follow-up assays come after a bar, where shown). Rows were chosen to be rich in hits. Some 4.6% of all compounds tested hit in one or more screens of this group.

CCc1nc2c(OCCC3CCCCC3)cccn2c1N(C)C(=O)C1CC1	none (no result: ADAM17 inh, NR3A LBD binder, proKLK7 act, ADAM10 inh)
CCN1C(=O)c2cccc3c(S(=O)(=O)Nc4ccccc4OC)ccc1c23	none
C[C@H](O)[C@@H]1CN2CCc3ccc(N4CCOCC4)cc3[C@@H]2C[C@@H]1N(C)C(=S)NCCc1ccccc1	none (no result: NR3A LBD binder, FAS-TE inh)
Cc1cccc(NS(=O)(=O)c2ccc(C3CCCCC3)cc2)c1	ADAM17 inh 16, ADAM10 inh 32 | ADAM10 confirm inactive | ADAM17 counter inactive | ADAM10 ctr 24 | ADAM17 confirm 15
Clc1ccc(CN2CCN(c3ncc(Cc4ccccc4)cn3)CC2)c(Cl)c1	none (no result: NR3A LBD binder, FAS-TE inh)
NC(=O)[C@@H]1CC2(CC(c3cccc(NC(=O)CC(c4ccccc4)c4ccccc4)c3)=NO2)CN1C(=O)c1ccc(Cl)cc1 (stereo not given in full)	ADAM17 inh 11, ADAM10 inh 23 | ADAM10 confirm inactive | ADAM17 counter inactive | ADAM10 ctr 45 | ADAM17 confirm 21
CCOC(=O)[C@]12CCCC=C1N(Cc1ccc(OC)cc1)C(=O)[C@@H]2CC(=O)NCCCOC	none (no result: NR3A LBD binder, FAS-TE inh)
N#CCc1ccc(OC[C@@H](O)CN2CCC(C(O)(c3ccccc3)c3ccccc3)CC2)cc1	none (no result: NR3A LBD binder, FAS-TE inh)
CS(=O)(=O)c1ccc(NC(=O)c2cccc(-n3cnnn3)c2)cc1	none
Cc1cccc(-c2nc(Nc3ccc(N4CCOCC4)cc3)c3ccccc3n2)c1	none
CC(=O)Nc1ccc(NC(=O)c2cc([N+](=O)[O-])cc([N+](=O)[O-])c2)cc1	none
C=CC[C@@H](CC(=O)NCCO)C(=O)N[C@H](COC(=O)[C@H](CC=C)CC(=O)OC(C)(C)C)Cc1c[nH]c2ccccc12	none
O=C(OCCOc1cccc(Cl)c1)C1CCN(S(=O)(=O)c2ccccc2)CC1	ADAM17 inh 8.6, ADAM10 inh 21 | ADAM10 confirm inactive | ADAM17 counter inactive | ADAM10 ctr 21 | ADAM17 confirm 11
Oc1ccc2[nH]cc(CCc3ccccc3)c2c1-c1ccccc1	none (no result: NR3A LBD binder, FAS-TE inh)
Clc1ccc(-c2[nH]ncc2N=Nc2ccccc2)cc1	ADAM17 inh 10.3, ADAM10 inh 21.6 | ADAM10 confirm inactive | ADAM17 counter inactive | ADAM10 ctr inactive | ADAM17 confirm 10.4
O=C(Cc1ccc(Br)cc1)Nc1cccc(S(=O)(=O)N2CCCCC2)c1	ADAM17 inh 12, ADAM10 inh 23 (no result: NR3A LBD binder) | ADAM10 confirm inactive | ADAM17 counter inactive | ADAM10 ctr inactive | ADAM17 confirm inactive
O=C(NO)c1ccc(OC(F)F)cc1	ADAM17 inh 15, ADAM10 inh 25 | ADAM10 confirm inactive | ADAM17 counter inactive | ADAM10 ctr inactive | ADAM17 confirm 19
COc1ccccc1/C(C)=N/Oc1cc(N)cc([N+](=O)[O-])c1	ADAM17 inh 15, ADAM10 inh 27 | ADAM10 confirm inactive | ADAM17 counter inactive | ADAM10 ctr inactive | ADAM17 confirm 9.8
O=C(CC(Cc1ccccc1)C(=O)O)Nc1ccc(F)cc1 (stereo not given)	ADAM10 inh 21 | ADAM10 confirm inactive | ADAM17 counter inactive
C#CCN(Cc1ccco1)C(=O)c1nnc2c3ccccc3n(S(=O)(=O)c3ccc(C)cc3)c2n1	none (no result: NR3A LBD binder, FAS-TE inh)
Cc1cc(C(=O)COC(=O)CC2Sc3ccccc3NC2=O)c(C)n1-c1ccccc1 (stereo not given)	ADAM17 inh 18, ADAM10 inh 28 | ADAM10 confirm inactive | ADAM17 counter inactive | ADAM10 ctr 21 | ADAM17 confirm 12
COc1ccc(C2CC(O)(c3ccccc3)Oc3c(C)ccc(C)c32)cc1 (stereo not given)	ADAM17 inh 18.6, ADAM10 inh 35.8 | ADAM10 confirm inactive | ADAM17 counter inactive | ADAM10 ctr inactive | ADAM17 confirm 12.9
COC(=O)c1cccc(Cn2ccc3ccc(-c4ccc5ccn(C(=O)C6CC6)c5c4)cc32)c1	none (no result: NR3A LBD binder, FAS-TE inh)
CC(C)c1ccc(NC(=O)c2cc(S(=O)(=O)NCC3COc4ccccc4O3)ccc2F)cc1 (stereo not given)	ADAM17 inh 10.0, NR3A LBD binder 19, ADAM10 inh 21 | ADAM10 confirm inactive | ADAM17 counter inactive | ADAM10 ctr 38 | ADAM17 confirm 26
O=C(CNc1cccc(S(=O)(=O)N2CCCCC2)c1)Nc1ccc(C(F)(F)F)cc1	ADAM17 inh 10, ADAM10 inh 28 (no result: NR3A LBD binder) | ADAM10 confirm inactive | ADAM17 counter inactive | ADAM10 ctr inactive | ADAM17 confirm inactive
O=C(C(=O)c1cccnc1)c1cccnc1	none
O=C(Nc1ccc(Cl)c(Cl)c1)OCCNC(=O)c1cccc(Cl)c1	ADAM17 inh 9.0, NR3A LBD binder 13, ADAM10 inh 28 | ADAM10 confirm inactive | ADAM17 counter inactive | ADAM10 ctr 28 | ADAM17 confirm 16
O=C(COC(=O)c1ccc(Sc2ncn[nH]2)c([N+](=O)[O-])c1)Nc1ccc(Cl)c(Cl)c1	ADAM17 inh 10.0, ADAM10 inh 20.2 (no result: NR3A LBD binder, FAS-TE inh) | ADAM10 confirm inactive | ADAM17 counter inactive | ADAM10 ctr 37.5 | ADAM17 confirm 19.7
N#Cc1ccc(Cn2ccc3ccc(-c4ccc5ccn(C(=O)C6CC6)c5c4)cc32)cc1	none (no result: NR3A LBD binder, FAS-TE inh)
CCCCCN1CCCCC(NC(=O)c2ccc(C)cc2)C1=O (stereo not given)	none (no result: NR3A LBD binder, FAS-TE inh)
COC(=O)[C@]1(C)CN(C(=O)OC(C)(C)C)C2=C1C(=O)C[C@@](C)(C(=O)OC(C)(C)C)C2	none (no result: NR3A LBD binder, FAS-TE inh)
Nn1c(SCC(=O)Nc2nccs2)nnc1-c1cc(-c2ccc(Cl)cc2)n[nH]1	none (no result: NR3A LBD binder, FAS-TE inh)
COc1ccc(S(=O)(=O)Nc2cc(OC)c(NC(=O)c3ccco3)cc2OC)cc1	ADAM10 inh 21 | ADAM10 confirm inactive | ADAM17 counter inactive
CC(C)(C)NS(=O)(=O)c1ccc(NC(=O)C(Sc2ccccc2)c2ccccc2)cc1 (stereo not given)	ADAM17 inh 19, NR3A LBD binder 23, ADAM10 inh 41 | ADAM10 confirm inactive | ADAM17 counter inactive | ADAM10 ctr 44 | ADAM17 confirm 22
COc1cc(NC(=O)c2cc(-c3ccccc3Cl)on2)cc(OC)c1OC	ADAM10 inh 33 | ADAM10 confirm inactive | ADAM17 counter inactive
O=C(CCc1c[nH]c2ccccc12)OCc1ccc(Br)cc1	ADAM17 inh 12, ADAM10 inh 23 | ADAM10 confirm inactive | ADAM17 counter inactive | ADAM10 ctr inactive | ADAM17 confirm 11
Cc1ccc(-c2cc(-c3ccccc3Cl)[nH]n2)c(O)c1	ADAM17 inh 9.5, NR3A LBD binder 12.2, ADAM10 inh 24.2 | ADAM10 confirm inactive | ADAM17 counter inactive | ADAM10 ctr inactive | ADAM17 confirm 9.1
Cc1nn(C(C)(C)C)c(OC(=O)C2CCCC2)c1S(=O)(=O)c1ccccc1	none
CC1(Cc2ccc(C(F)(F)F)o2)C(=O)Nc2ccc(-c3cccc(C(F)(F)F)c3)cc21 (stereo not given)	ADAM17 inh 17, ADAM10 inh 28 (no result: NR3A LBD binder) | ADAM10 confirm inactive | ADAM17 counter inactive | ADAM10 ctr 32 | ADAM17 confirm 21
CC(=O)Nc1cccc(-c2ccnc3c2CC(C)(C(=O)Nc2cccc(Oc4ccccc4)c2)O3)c1 (stereo not given)	ADAM17 inh 9.6, ADAM10 inh 25 (no result: NR3A LBD binder) | ADAM10 confirm inactive | ADAM17 counter inactive | ADAM10 ctr 20 | ADAM17 confirm 15
CCOC(=O)c1ccc(NC(=O)CN(Cc2ccc(Cl)cc2)S(C)(=O)=O)cc1	ADAM17 inh 11, ADAM10 inh 26 | ADAM10 confirm inactive | ADAM17 counter inactive | ADAM10 ctr 25 | ADAM17 confirm 15
COC(=O)C1CN(Cc2cn(Cc3ccc(Cl)cc3)nn2)CCS(=O)(=O)N1Cc1ccccc1 (stereo not given)	none (no result: NR3A LBD binder, FAS-TE inh)
Cc1cccc(C)c1NC(=O)COC(=O)CCc1c[nH]c2ccccc12	none
